From PubChem
OTUD3 inh – blocks human OTUD3 ubiquitin-rhodamine cleavage; purified OTUD3, Ub-rhodamine fluorescence, 2 h; Q5T2D3; hit rate 0.7% among 47,000; inhibition, % at 25 µM
USP28 block – human USP28 deubiquitinase inhibition | Q96RU2 | purified USP28, Ub-rhodamine cleavage fluorescence, 30 min | inhibition, % at 25 µM | hit rate 3% among 47,000 | AID 1645857
USP17 inh – human USP17-like deubiquitinase inhibition; A8MUK1; purified USP17, Ub-rhodamine cleavage fluorescence, 3 h; inhibition, % at 50 µM; hit rate 6.5% among 47,000; AID 1645855
USP30 inh – blocks human USP30 ubiquitin-rhodamine cleavage | inhibition, % at 25 µM | hit rate 5.3% among 47,000 | Q70CQ3 | AID 1645860 | purified USP30, Ub-rhodamine cleavage fluorescence
Target sequence (Q70CQ3 whole entry, looked up): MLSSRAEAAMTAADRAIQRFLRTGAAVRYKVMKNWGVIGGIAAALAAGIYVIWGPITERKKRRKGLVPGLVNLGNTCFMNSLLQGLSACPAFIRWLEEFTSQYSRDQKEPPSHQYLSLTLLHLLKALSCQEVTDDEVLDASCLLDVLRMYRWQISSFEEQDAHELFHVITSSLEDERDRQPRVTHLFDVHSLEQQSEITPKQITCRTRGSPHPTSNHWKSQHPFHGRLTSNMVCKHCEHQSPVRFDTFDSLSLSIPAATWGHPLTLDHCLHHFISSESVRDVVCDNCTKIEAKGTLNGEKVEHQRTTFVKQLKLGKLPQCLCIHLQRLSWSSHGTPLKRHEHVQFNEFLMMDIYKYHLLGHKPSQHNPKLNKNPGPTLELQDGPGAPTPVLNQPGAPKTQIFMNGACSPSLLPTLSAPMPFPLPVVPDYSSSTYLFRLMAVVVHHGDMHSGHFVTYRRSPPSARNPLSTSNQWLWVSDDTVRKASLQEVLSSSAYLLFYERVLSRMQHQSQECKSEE
A number is an active result; n = inactive; x = no result shown. An excerpt weighted towards active compounds, which were near 12% of everything screened. Rule as the data show it: active = inhibition above about 30%; inactive = the rest.

SMILES	OTUD3 inh	USP28 block	USP17 inh	USP30 inh
Cc1ccc(-c2nnc(-n3ncc(C#N)c3N)c3ccccc23)cc1C	n	n	62.5	n
O=C(CC(=O)c1c(F)cccc1F)c1ccccc1O	n	n	n	30.1
Cc1noc(C)c1-c1ccc(S(=O)(=O)Nc2cccc(F)c2)cc1	n	n	n	n
O=c1[nH]cccc1NS(=O)(=O)c1ccc(F)cc1	n	n	85.7	n
COc1ccc(CC(=O)N2CCc3cc(-c4noc(C)n4)ccc32)cc1	n	33.0	n	n
Cc1cc(NC(=O)c2nnn(-c3ccc(Cl)cc3)c2C)no1	n	n	n	n
O=C(COC(=O)c1n[nH]c2ccccc12)Nc1ccc2c(c1)CCC2	n	n	n	n
CCC(c1nnnn1CCc1ccccc1)N1CCN(c2cccc(C)c2C)CC1 (stereo unspecified)	n	n	n	n
COc1ccccc1NC(=O)NC1(c2noc(C)n2)CCCC1	n	n	n	n
CCOc1ccc(-c2csc(C)n2)cc1S(=O)(=O)N1CCC2(CC1)OCCO2	n	n	n	n
CCOc1ccc(CC(=O)N(C)c2nc3c(s2)CCc2occc2-3)cc1	n	n	n	n
COc1ccc(COC(=O)NC2CCN(S(=O)(=O)c3ccc(OC)cc3)CC2)cc1	n	n	n	n
Cc1ccc(NC(=O)N2CCN(C3=CC4=NC(C)CN4C=N3)CC2)c(C)c1 (stereo unspecified)	n	n	n	34
C=C1CCC[C@]2(C)C[C@H]3OC(=O)[C@H](CNCCc4ccccc4OC)C3CC12 (stereo partly specified)	n	n	n	47
COc1ccccc1C1CC(=O)Nc2n[nH]c(-c3ccccc3)c21 (stereo unspecified)	n	n	x	n
Cc1ccc(NC(=O)C2C3C=CC4(O3)C2C(=O)N(CCCN2CCN(Cc3ccccc3)CC2)C4C(=O)NC2CCCCC2)cc1C (stereo unspecified)	n	n	n	n
COc1cc(Cl)c(C)cc1-n1ccnc(NC(=O)c2ccccn2)c1=O	n	n	n	n
O=C(c1cccc([N+](=O)[O-])c1)[C@H]1[C@]2(C(=O)Nc3ccccc32)[C@@H]2CCCN2[C@@]12C(=O)Nc1ccccc12	n	35	n	n
O=C(NC1CCCC1)c1cn(-c2ccc(NC(=O)C3CC3)cn2)cn1	n	n	n	n
Cc1cc(C(=O)N2CCOC3(CC=CCN(CCc4ccccc4)C3=O)C2)n2nccc2n1 (stereo unspecified)	76	n	n	n
O=[N+]([O-])c1cc(S(=O)(=O)Nc2ccccc2)ccc1NCc1ccc(F)cc1	n	n	n	35.5
Cc1ccc(C2CC(=O)c3cnc(N4CCc5ccccc54)nc3C2)cc1 (stereo unspecified)	n	n	n	n
Cc1ccc(NC(=O)CNC(c2ccccc2)c2ccccc2)c(F)c1	n	n	n	n
O=C1C=C(O)c2c(O)cc(O)cc2C1=O	98.8	98.9	99.4	99.6
Cc1cccc(NC(=O)c2ccn(COc3ccc(F)cc3F)n2)c1C	n	51.1	n	n
SMILES	OTUD3 inh	USP28 block	USP17 inh	USP30 inh
O=C(COC(=O)c1cc(Cl)c2c(c1)OCO2)Nc1ccc2[nH]c(=O)[nH]c2c1	30.7	51.1	56.8	n
O[C@H]1[C@H](O)[C@H](Oc2ccccc2)CC[C@H]1NCc1cccnc1	n	n	n	n
c1ccc(COc2ncnc3scc(-c4ccccc4)c23)cc1	n	34	n	n
COc1ccc(/C=C/C(=O)Nc2nc3n(n2)C(c2ccccc2)CC(=O)N3)cc1OC (stereo unspecified)	n	n	n	n
CCOc1ncccc1C(=O)Nc1ccnn1Cc1ccc(C)o1	n	n	n	n
COCCCN1CCS(=O)(=O)c2c(Cl)c(F)nc(Oc3ccccc3F)c21	n	n	87.9	n
Cc1cccc(C)c1NC(=O)CC1SC(N2CCOCC2)=NC1=O (stereo unspecified)	n	n	n	n
CC1(C2CCN(c3cccc(F)c3C#N)CC2)NC(=O)NC1=O (stereo unspecified)	n	n	n	32
Cc1ccccc1-c1nc2c3c(C)c(C)n(-c4ccccn4)c3ncn2n1	n	n	n	n
COC(=O)c1ccc(C(=O)NCc2cnn3ccccc23)cc1	n	n	n	n
O=C(c1ccc(F)cc1)N1CCc2cc(-c3csc(Nc4ccccc4)n3)ccc21	n	n	n	n
N#Cc1ccc(Cc2ncc(C(F)(F)F)cc2Cl)s1	n	60	n	n
CS(=O)(=O)N1CCN(c2ccccc2NC(=O)COc2ccc(Br)cc2)CC1	n	x	93	x
Cc1sc(NC(=O)/C=C/c2ccco2)nc1-c1ccccc1	n	54	n	n
CNc1nc(C2CCN(C(=O)Cc3c[nH]c4ccccc34)C2)nc2c1CN(C)CC2 (stereo unspecified)	n	n	n	n
O=C(CN1C(=O)C2CCCC2=Nc2ccccc21)Nc1cc(F)ccc1F (stereo unspecified)	n	n	60	n
O=C(CNC(=O)c1cc2ccccc2[nH]1)Nc1ccc2c(c1)OCCO2	n	n	51	n
COC(=O)c1ccc(CNC(=O)COC(=O)c2cc(-c3ccccc3)nc3ccccc23)cc1	n	n	n	47
COCCN1CCC2(CC1)CC1(CCN(C(C)=O)CC1)N(C)C2=O	n	n	n	n
O=C1NCC2(C/C=C/CCOc3ccccc31)CCN(C(=O)c1ccnc(N3CCCC3)c1)CC2	42	72	95	88
Cc1cc(C)c2cc(C(=O)NC3CCN(Cc4ccccc4)CC3)[nH]c2c1	n	n	n	67
CC(=O)c1ccc(NC(=O)COc2coc(CN3CCc4ccccc4C3)cc2=O)cc1	n	n	46	n
CCCc1nnc(NC(=O)c2cc(-c3ccccc3O)n[nH]2)s1	n	n	n	n
Cc1c(C(=O)N(C)c2nc3c(s2)CCc2occc2-3)oc2ccccc12	36	40	79	66
COC(=O)c1ccccc1NC(=O)CSc1nnc(-c2ccc(C(C)(C)C)cc2)n1C1CCCC1	n	n	n	52
SMILES	OTUD3 inh	USP28 block	USP17 inh	USP30 inh
O=C(c1c2c(-c3ccccc3)ncnc2n2ccccc12)N1CCOCC1	n	n	n	n
O=C(Cc1ccc(Cl)cc1)N1CCc2nc3ncccc3cc2C1	n	n	n	n
O=C(Nc1ccc2c(c1)OCO2)C1CC(=O)N(CCc2ccccc2)C1 (stereo unspecified)	n	n	43.7	n
CCn1c(CN(C)C(=O)Nc2ccc(F)cc2)nc2cc(C(=O)N(C)C)ccc21	n	n	n	n
CC1CCN(c2ccc(C(=O)NC(c3ccccc3)c3ccccc3)cc2[N+](=O)[O-])CC1	n	n	n	n
CCc1nc(SCC(=O)Nc2ccccc2Cl)c2oc3ccccc3c2n1	n	n	58.0	n
COc1ccc(NC(=O)Cn2cc(C(=O)c3ccc(C)cc3)c(=O)c3ccccc32)cc1	n	40.9	85.4	48.6
CCOc1ccc(C(=O)c2cc3c(CO)cnc(C)c3oc2=O)cc1	n	n	n	n
